Experimental findings from PubChem BioAssay (NCATS) are described below.

Inconclusive results are not listed. Where a call stands in place of a potency, no number is given. Active and inactive are the calls of the source. The call rests on the fitted dose curve; in most records, active means well fitted inhibition curve with a large enough effect; inconclusive means small, poorly fitted or top-dose-only effect; inactive means flat fitted curve, though single readings scatter. Peptide text beside a SMILES is read from it. * marks the point of attachment. Cbz = O=C(OCc1ccccc1)*; CH2F = FC*

The assay concerns CRL-7250. The experiment in a line: qHTS assay to identify novel small-molecules to repurpose for Merkel cell carcinoma treatment (AID 1296009). Further: nearly all actives have a fitted effect of over 60% in size. As to conditions: MCC and control cell lines, CellTiter-Glo viability, 72 h; series mostly up to 92 µM. The procedure, abridged:
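Cell viability measured by CellTiter-Glo following 72 hr compound treatment at 37 degree celsius, with NPC and MIPE libraries tested in 8- and 11-point concentration series.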
Background: In qHTS, concentration-response curves come from the screen itself.
On to `CC(C)C1C(OC(=O)/C=C/c2ccccc2)CC2(C)OC2CCC2(C)OC2C1O` (stereo not given), for which the Potency entry is “inactive”.

On to `COC(=O)C1=CO[C@@H](O[C@@H]2O[C@H](CO)[C@@H](O)[C@H](O)[C@H]2O)[C@@H]2[C@@H](CO)[C@@H](O)C(O)[C@H]12` (stereo not given in full), for which the Potency entry was “inactive”.

With `CC(=O)O[C@@H]1C(=O)C(C)=C(CCC(C)CC(=O)O)[C@@]2(C)CCCC(C)(C)C12` (stereo not given in full), the Potency result was “inactive”.

Consider `Nc1nc2c(cnn2CCCc2ccc(O)cc2)c2nc(-c3ccco3)nn12`, for which the Potency result is “inactive”.

For the compound `OC1COC(OCC2OC(OCCc3ccccc3)C(O)C(O)C2O)C(O)C1O` (stereo not given), the Potency entry is “inactive”.

For the compound `Cc1ccc([C@@H]2CC=C(C(=O)O)[C@H](c3ccc(C(C)(C)C)cc3)N2S(=O)(=O)c2ccc(C)cc2)cc1`, the Potency entry is “inactive”.

For the compound `COC(=O)CC[C@H](NC(=O)[C@H](CC(C)C)NC(=O)OCc1ccccc1)C(=O)N[C@@H](Cc1cnc[nH]1)C(=O)N[C@@H](CC(=O)OC)C(=O)CF` (Cbz-LE(OMe)HD(OMe)-CH2F), the outcome was “inactive [at 9.27 µM]”.

In the case of `FC(F)(F)c1cc(C(F)(F)F)c2ccc3nc(-c4nnco4)cn3c2n1`, the Potency entry is “inactive”.

On to `C=C(C)C1CCC2(C(=O)O)CCC3(C(=O)O)C(CCC4C5(C)CCC(O)C(C)(C(=O)O)C5CCC43C)C12` (stereo not given), for which the Potency entry was “inactive”.

Consider `CC/C=C\CC1C(=O)C=CC1(CCCCC1CCC(=O)O1)OC(C)=O` (stereo not given), for which the Potency entry was “inactive”.

Consider `CNC(=O)c1ccc2cc([C@@]3(O)CCn4cncc43)ccc2c1`, for which the Potency entry is “inactive”.

With `COC(=O)c1cc(OC)c(O[C@@H]2O[C@@H](C)[C@H](O)[C@@H](O)[C@H]2O)c(OC)c1`, the Potency result was “inactive”.

Turning to `C[C@@H]1O[C@@H](O[C@@H]2[C@@H](O)[C@H](O[C@H]3[C@H](O[C@H]4CC[C@@]5(C)C(CC[C@]6(C)C5CC=C5[C@@H]7CC(C)(C)CC[C@]7(C(=O)O[C@@H]7O[C@H](CO)[C@@H](O)[C@H](O)[C@H]7O[C@@H]7O[C@@H](C)[C@H](O[C@@H]8O[C@@H](C)[C@H](O)[C@@H](O)[C@H]8O)[C@@H](O)[C@H]7O)CC[C@]56C)[C@@]4(C)CO)O[C@H](C(=O)O)[C@@H](O)[C@@H]3O)O[C@H](CO)[C@H]2O)[C@H](O)[C@H](O)[C@H]1O` (stereo not given in full), the outcome is “inactive [at 9.27 µM]”.

`CC1(C)CCC2(C(=O)OC3OC(COC4OC(CO)C(O)C(O)C4O)C(O)C(O)C3O)CCC3(C)C(=CCC4C5(C)CCC(O)C(C)(C(=O)O)C5CCC43C)C2C1O` (stereo not given): the outcome was “inactive [at 9.27 µM]”.

In the case of `CC1(C)CC[C@]2(C(=O)O[C@@H]3O[C@H](CO)[C@@H](O)[C@H](O)[C@H]3O)CC[C@]3(C)C(=CCC4[C@@]5(C)C[C@@H](O)[C@H](O)C(C)(C)C5[C@H](O)C[C@]43C)[C@@H]2[C@@H]1O` (stereo not given in full), the Potency entry was “inactive”.

As to `CC1=C(C)C(=O)OC(C(C)C2CCC3C4C5OC5C5(O)CC(OC6OC(CO)C(OC7OC(C)C(O)C(O)C7O)C(O)C6O)CC(O)C5(C)C4CCC23C)C1` (stereo not given), the Potency result was “inactive”.

As for `C=C1CCC2C(C)(C)CCC[C@]2(C)[C@H]1CC/C(C)=C/C(=O)O` (stereo not given in full), the Potency result was “inactive”.

On to `CC(=O)c1[nH]cc(CCC(=O)O)c1CC(=O)O`, for which the Potency result was “inactive”.

With `CC1=C2C[C@@]3(C)[C@@H](CCC[C@@H]3C)C[C@@]2(O)OC1=O`, the Potency entry is “inactive”.

As for `O=C(OC[C@@]1(O)CO[C@@H](O[C@H]2[C@H](Oc3ccc(O)cc3)O[C@H](CO)[C@@H](O)[C@@H]2O)[C@@H]1O)c1ccc(O)cc1`, the Potency result was “inactive”.

As for `Cc1c(CN(C)C(=O)/C=C/c2cnc3c(c2)CCC(=O)N3)oc2ccccc12`, the Potency result is “inactive”.

Consider `COC(=O)C(CC1(O)c2ccccc2N2C(=O)C(C)(C)N(O)C21)n1cnc2ccccc2c1=O` (stereo not given), for which the Potency result is “inactive”.

`C[C@@H](CC[C@@H]1[C@@]2(C)CCCC(C)(C)C2CC[C@@]1(C)O)CC(=O)O` (stereo not given in full): the Potency result is “inactive”.

Consider `Clc1cccc(COc2cncc(N3CCNCC3)n2)c1`, for which the Potency entry is “inactive”.

As for `COc1c(C(C)C)c(O)c(O)c2c1C(OC)[C@H]1OC(=O)[C@@]23CCCC(C)(C)[C@H]13` (stereo not given in full), the Potency result is “inactive”.

For `O=C(O)CCc1cc2ccoc2cc1O[C@@H]1O[C@H](CO)[C@@H](O)[C@H](O)[C@H]1O`, the Potency entry is “inactive”.

Turning to `O=C(Cc1ccc(-c2ccccc2)cc1)NC1CCC1`, the Potency result was “inactive”.

As for `COc1ccc(C)c2sc(NC(=O)c3ccncc3)nc12`, the Potency entry is “inactive”.

Take `COc1c2c(c(C)c3c1C(=O)OC3)OC1(C)CC(O)C34OC(OC)(OC3(C)C)C(O)CC4(C)C1C2` (stereo not given): the Potency result is “inactive”.

Take `NCCOCCOCCNC(=O)Cc1ccc(Nc2nc(NCc3ccc(F)cc3)nc(NCC3CCCCC3)n2)cc1`: the Potency result was “inactive”.
